Reference: PubChem BioAssay AID1159580 (chemical genetic matrix, 2015)
Among all 5,500 compounds or so, about 2,000 (36%) were called active. About 18% were inconclusive and are not listed. Cut-off read from the data, not from the text of the source: active = normalized growth mostly below about 0.91 (no sharp cut-off); inconclusive = no clear call, values can overlap the other calls; inactive = mostly above about 0.92. The list shows a part of the results.

Experiment: chemical genetic growth profiling, strain panel (AID 1159580);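 note: tested at 20 µM; growth read once vehicle control cultures reached saturation at 30 °C; 1 = growth at the plate median or of vehicle wells; lower values mean less growth of the strain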
Conditions: S. cerevisiae deletion strains, growth OD
[1] = locus YAR019C, strain CDC15, active compounds read low
[2] = locus YBL105C, strain PKC1, active compounds read low
[3] = locus YBR135W, strain CKS1, active compounds read low
[4] = locus YBR136W, strain MEC1, active compounds read low
[5] = locus YBR160W, strain CDC28, active compounds read low
[6] = locus YDL017W, strain CDC7, active compounds read low
[7] = locus YDL028C, strain MPS1, active compounds read low
[8] = locus YDL101C, strain DUN1, active compounds read low
[9] = locus YDL108W, strain KIN28, active compounds read low
[10] = locus YDL132W, strain cdc53, active compounds read low
[11] = locus YDL214C, strain PRR2, active compounds read low
[12] = locus YDR052C, strain DBF4, active compounds read low
[13] = locus YDR054C, strain cdc34, active compounds read low
[14] = locus YDR226W, strain ADK1, active compounds read low
[15] = locus YDR477W, strain SNF1, active compounds read low
[16] = locus YER123W, strain YCK3, active compounds read low
[17] = locus YER133W, strain GLC7, active compounds read low
[18] = locus YFL009W, strain cdc4, active compounds read low
[19] = locus YFL029C, strain CAK1, active compounds read low
[20] = locus YFR003C, strain YPI1, active compounds read low
[21] = locus YFR019W, strain FAB1, active compounds read low
[22] = locus YFR028C, strain CDC14, active compounds read low
[23] = locus YGR040W, strain KSS1, active compounds read low
[24] = locus YGR052W, strain FMP48, active compounds read low
[25] = locus YGR092W, strain DBF2, active compounds read low
[26] = locus YHR030C, strain SLT2, active compounds read low
[27] = locus YHR079C, strain IRE1, active compounds read low
[28] = locus YHR082C, strain KSP1, active compounds read low
[29] = locus YHR205W, strain SCH9, active compounds read low
[30] = locus YIL147C, strain SLN1, active compounds read low
[31] = locus YJL095W, strain BCK1, active compounds read low
[32] = locus YJL128C, strain PBS2, active compounds read low
[33] = locus YJL157C, strain FAR1, active compounds read low
[34] = locus YJR016C, strain ILV3, active compounds read low
[35] = locus YJR066W, strain TOR1 (second series), active compounds read low
[36] = locus YJR066W, strain TOR1, active compounds read low
[37] = locus YKL048C, strain ELM1, active compounds read low
[38] = locus YKL067W, strain YNK1, active compounds read low
[39] = locus YKL101W, strain HSL1, active compounds read low
[40] = locus YKL193C, strain SDS22, active compounds read low
[41] = locus YKL203C, strain TOR2, active compounds read low
[42] = locus YLR113W, strain HOG1, active compounds read low
[43] = locus YLR133W, strain CKI1, active compounds read low
[44] = locus YLR403W, strain SFP1, active compounds read low
[45] = locus YML070W, strain DAK1, active compounds read low
[46] = locus YMR001C, strain CDC5, active compounds read low
[47] = locus YMR205C, strain PFK2 (second series), active compounds read low
[48] = locus YMR277W, strain FCP1, active compounds read low
[49] = locus YNL006W, strain LST8, active compounds read low
[50] = locus YNL020C, strain ARK1, active compounds read low
[51] = locus YNL161W, strain CBK1, active compounds read low
[52] = locus YNL183C, strain NPR1, active compounds read low
[53] = locus YNL207W, strain RIO2, active compounds read low
[54] = locus YNL222W, strain SSU72, active compounds read low
[55] = locus YNL307C, strain MCK1 (second series), active compounds read low
[56] = locus YOL078W, strain AVO1, active compounds read low
[57] = locus YOL136C, strain PFK27, active compounds read low
[58] = locus YOR061W, strain CKA2, active compounds read low
[59] = locus YOR119C, strain RIO1, active compounds read low
[60] = locus YOR231W, strain MKK1, active compounds read low
[61] = locus YOR329C, strain SCD5, active compounds read low
[62] = locus YPL031C, strain PHO85, active compounds read low
[63] = locus YPL153C, strain RAD53, active compounds read low
[64] = locus YPL204W, strain HRR25, active compounds read low
[65] = locus YPL209C, strain IPL1, active compounds read low
[66] = locus YPL256C, strain CLN2, active compounds read low
[67] = locus YPR025C, strain CCL1, active compounds read low
[68] = locus YPR106W, strain ISR1, active compounds read low
[69] = locus YPR111W, strain DBF20, active compounds read low
[70] = strain NNK1, active compounds read low
[71] = strain TSCII, active compounds read low

Measured: normalized growth

COc1cc(NC(=S)N(C)C)c(OC)cc1Cl
inactive: [1] 0.984 | [2] 0.987 | [3] 0.996 | [4] 0.977 | [5] 0.991 | [6] 0.985 | [7] 0.987 | [8] 0.991 | [9] 0.996 | [10] 0.999 | [11] 0.984 | [12] 0.992 | [13] 0.983 | [14] 0.987 | [15] 0.979 | [16] 0.978 | [17] 0.99 | [18] 0.99 | [19] 0.983 | [20] 0.99 | [21] 0.971 | [22] 0.995 | [23] 0.974 | [24] 1.07 | [25] 0.992 | [26] 0.977 | [27] 0.984 | [28] 1.03 | [29] 0.963 | [30] 0.984 | [31] 0.982 | [32] 0.976 | [33] 0.997 | [34] 0.993 | [35] 0.967 | [36] 1 | [37] 0.991 | [38] 0.991 | [39] 0.971 | [40] 0.986 | [41] 1.03 | [42] 0.932 | [43] 0.987 | [44] 0.986 | [45] 0.974 | [46] 0.985 | [47] 0.988 | [48] 0.997 | [49] 0.984 | [50] 0.991 | [51] 0.982 | [52] 0.968 | [53] 0.987 | [54] 0.992 | [55] 1 | [56] 0.991 | [57] 0.984 | [58] 0.996 | [59] 1.01 | [60] 0.968 | [61] 0.984 | [62] 0.976 | [63] 0.97 | [64] 0.991 | [65] 0.988 | [66] 0.948 | [67] 0.999 | [68] 0.993 | [69] 0.996 | [70] 1 | [71] 0.989

COc1cc(NC(=S)NNS(=O)(=O)c2ccc(C)cc2)c(OC)cc1Cl
inactive: [1] 0.982 | [2] 0.974 | [3] 0.978 | [4] 0.971 | [5] 0.984 | [6] 0.984 | [7] 0.982 | [8] 0.976 | [9] 0.984 | [10] 0.974 | [11] 0.939 | [12] 0.986 | [13] 0.949 | [14] 0.974 | [15] 0.933 | [16] 0.921 | [17] 0.953 | [18] 0.982 | [19] 0.976 | [20] 0.985 | [21] 0.955 | [22] 0.968 | [23] 0.942 | [24] 1.06 | [25] 1.01 | [26] 0.858 | [27] 0.997 | [28] 1.02 | [29] 0.961 | [30] 0.986 | [31] 0.927 | [32] 0.966 | [33] 0.975 | [34] 0.977 | [35] 0.955 | [36] 0.97 | [37] 0.953 | [38] 0.94 | [39] 0.935 | [40] 0.97 | [41] 1 | [43] 0.947 | [44] 0.959 | [45] 0.942 | [46] 0.979 | [47] 0.947 | [48] 0.963 | [49] 0.986 | [50] 0.96 | [51] 0.984 | [52] 0.939 | [53] 0.981 | [54] 0.973 | [55] 0.941 | [56] 0.971 | [57] 0.929 | [58] 0.967 | [59] 1.05 | [60] 0.994 | [61] 0.984 | [62] 0.95 | [63] 0.95 | [64] 0.92 | [65] 0.972 | [66] 0.886 | [67] 0.972 | [68] 0.977 | [69] 0.951 | [70] 0.972 | [71] 0.98
active: [42] 0.849

COc1cc(NC(=S)NC(=O)c2ccccc2)c(OC)cc1Cl
inactive: [1] 0.985 | [2] 0.995 | [3] 0.99 | [4] 0.99 | [5] 0.997 | [6] 0.998 | [7] 0.988 | [8] 0.998 | [9] 0.981 | [10] 1 | [11] 0.962 | [12] 0.996 | [13] 0.994 | [14] 0.996 | [15] 0.973 | [16] 0.963 | [17] 0.986 | [18] 0.994 | [19] 0.98 | [20] 0.998 | [21] 0.974 | [22] 1 | [23] 0.963 | [24] 1.04 | [25] 0.989 | [26] 0.949 | [27] 0.979 | [28] 1 | [29] 0.9 | [30] 0.993 | [31] 0.961 | [32] 0.971 | [33] 0.989 | [34] 1 | [35] 0.951 | [36] 0.997 | [37] 0.981 | [38] 0.974 | [39] 0.939 | [40] 1 | [41] 1.05 | [42] 0.91 | [43] 0.968 | [44] 0.941 | [45] 0.957 | [46] 0.995 | [47] 0.977 | [48] 1 | [49] 0.991 | [50] 0.977 | [51] 1 | [52] 0.981 | [53] 1 | [54] 0.992 | [55] 0.968 | [56] 0.999 | [57] 0.968 | [58] 0.953 | [59] 0.983 | [60] 0.962 | [61] 0.996 | [62] 0.971 | [63] 0.966 | [64] 0.986 | [65] 0.995 | [66] 0.959 | [67] 0.998 | [68] 0.989 | [69] 0.986 | [70] 0.981 | [71] 1
